{"source": "PubChem BioAssay (EPA / NIEHS)", "note": "Several values for one entry are separate records, joined by “and”; a condition that tells them apart may be missing. Identical values can stand only once. Activity calls are given as the source filed them. How the source made its calls: active means hit-call score of the fitted dose curve at least 0.9, where 1 is the maximum; inactive means score below 0.9.", "data": [{"read-out": "not listed separately", "test": "BSK_3C_SRB: Viability Assessment in the BioMAP Diversity Plus: 3C Assay (AID 2283023);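 further: fitted both ways against DMSO so a hit may be signal rise or drop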", "conditions": "primary human endothelial cells (HUVEC)", "how_it_was_run": "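Absorbance at 560 nm of sulforhodamine B-stained (0.1%) total protein served as a cytotoxicity readout in human umbilical vein endothelial cells, 24 h after chemical treatment. Signal was fitted bidirectionally relative to DMSO.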", "values": [{"compound": "c1ccc2c(c1)ccc1ncccc12", "AC50": "14.3 µM (active)"}, {"compound": "CC1OC1C1CCC2(C)OC2C1", "note": "(configuration not stated)", "outcome": "inactive"}, {"compound": "CCO[Si](C)(OCC)OCC", "outcome": "inactive"}, {"compound": "CCOC(=O)c1ccccc1C(=C1C=C(Br)C(=O)C(Br)=C1)c1cc(Br)c(O)c(Br)c1", "AC50": "21.7 µM (active) and 23.7 µM (active)"}, {"compound": "CCCCC/C=C\\C/C=C\\CCCCCCCC(=O)OC", "outcome": "inactive"}, {"compound": "COc1ccc2nc(N)sc2c1", "outcome": "inactive"}]}, {"read-out": "Matrix Metallopeptidase 1 (MMP1), MMP1 (gene 4312)", "test": "BSK_BE3C_MMP1: BioMAP Diversity Plus: BE3C Assay for Matrix Metallopeptidase 1 (MMP1) Biomarker Activity (AID 2283024)", "conditions": "primary human bronchial epithelial cells; actives raise or lower the signal", "how_it_was_run": "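ELISA read-out of MMP1 in human lung bronchial epithelial primary cultures, 24 h post-dose; bidirectional curve fit vs DMSO baseline, gain or loss of signal scored.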", "values": [{"compound": "c1ccc2c(c1)ccc1ncccc12", "outcome": "inactive"}, {"compound": "CC1OC1C1CCC2(C)OC2C1", "note": "(configuration not stated)", "outcome": "inactive"}, {"compound": "CCO[Si](C)(OCC)OCC", "outcome": "inactive"}, {"compound": "CCOC(=O)c1ccccc1C(=C1C=C(Br)C(=O)C(Br)=C1)c1cc(Br)c(O)c(Br)c1", "outcome": "inactive"}, {"compound": "CCCCC/C=C\\C/C=C\\CCCCCCCC(=O)OC", "outcome": "inactive"}, {"compound": "COc1ccc2nc(N)sc2c1", "outcome": "inactive"}]}]}
